# Reference: PubChem BioAssay AID588342 (National Center for Advancing Translational Sciences (NCATS), 2011)
# About 25,000 (6.9%) of roughly 360,000 compounds were called active. About 9% were inconclusive and are not listed. Shown is part of a subset that was picked to be rich in actives. Unmarked numbers belong to inactive results. The call rests on the fitted dose curve; in most records, active means well fitted inhibition curve with a large enough effect; inconclusive means small, poorly fitted or top-dose-only effect; inactive means flat fitted curve, though single readings scatter.
# Molecular target: Luciferin 4-monooxygenase (Photinus pyralis) (UniProt P08659)
# Sequence (P08659 whole entry, looked up): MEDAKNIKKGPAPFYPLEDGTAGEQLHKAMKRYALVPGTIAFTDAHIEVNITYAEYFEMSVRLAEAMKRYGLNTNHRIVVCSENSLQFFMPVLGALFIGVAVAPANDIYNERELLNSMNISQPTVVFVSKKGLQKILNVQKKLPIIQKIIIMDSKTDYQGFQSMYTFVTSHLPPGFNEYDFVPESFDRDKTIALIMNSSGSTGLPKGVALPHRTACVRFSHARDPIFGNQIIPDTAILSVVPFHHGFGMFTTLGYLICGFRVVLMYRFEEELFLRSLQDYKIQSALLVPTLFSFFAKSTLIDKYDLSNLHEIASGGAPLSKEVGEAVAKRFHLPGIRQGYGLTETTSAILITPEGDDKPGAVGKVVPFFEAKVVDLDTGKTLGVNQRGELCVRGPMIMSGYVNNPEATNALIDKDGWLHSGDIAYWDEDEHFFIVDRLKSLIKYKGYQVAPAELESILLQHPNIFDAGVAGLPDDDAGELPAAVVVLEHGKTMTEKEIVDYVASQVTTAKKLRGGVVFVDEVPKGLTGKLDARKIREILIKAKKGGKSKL
# Experiment: qHTS profiling assay for firefly luciferase inhibitor/activator using purifed enzyme and Km concentrations of substrates (counterscreen for miR-21 project); further: nearly all actives have a fitted effect of over 55% in size;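 on activity change, negative = inhibition: plate controls were vehicle for no effect and reference inhibitor for full effect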
# Settings: purified FLuc, luminescence inhibition; series mostly up to 57.5 µM; activity change, negative = inhibition: at the top concentration
# Summary of the method: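 Purified P. pyralis luciferase, 10 nM final, with Km-level 10 uM D-luciferin and 10 uM ATP in 50 mM Tris acetate pH 7.5, 10 mM Mg acetate, 0.01% Tween-20, 0.05% BSA; 6-point qHTS titration about 60 µM downward; luminescence read.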
# Potency means the concentration at half of the fitted maximal effect.
SMILES,"activity change, negative = inhibition",Potency
CN1C(=O)c2cccc3c(N)ccc(c23)C1=O,-5.13%,–
Cc1ccc(CCNC(=O)c2ccc(CNS(=O)(=O)c3ccc(C)cc3)cc2)cc1,-4.15%,–
CN(c1ccccc1)c1ccc(/C=c2\s/c(=C(/C#N)C(=O)C(C)(C)C)n(Cc3ccco3)c2=O)cc1,–,15.1 µM (active)
Cc1cccc(N2CCN(C(=O)Cn3ncc4c5ccccc5n(C)c4c3=O)CC2C)c1 (centres undefined),-17.6%,–
CCOC(=O)c1c(C)[nH]c(C)c1S(=O)(=O)NCC(=O)NCc1cccc(C)c1,-1.22%,–
Cc1ccccc1CSc1nnc(-c2cccnc2)n1N,-0.836%,–
Cc1ccc2nc(N3CCN(C(=O)c4ccco4)CC3)sc2c1,–,10.7 µM (active)
Cc1cccn2c(=O)c(C=O)c(Nc3ccc(S(N)(=O)=O)cc3)nc12,0.613%,–
CCOc1ccc(-n2nc3ccc(NC(=O)c4ccc(OC)c(Cl)c4)cc3n2)cc1,-2.98%,–
CCS(=O)(=O)c1cc([N+](=O)[O-])c(Sc2ccccc2N)s1,–,4.26 µM (active)
Cc1ccc(S(=O)(=O)NCCC(=O)NCc2ccc(Cl)cc2)cc1C,1.46%,–
C[C@H](OC(=O)n1ccnc1)[C@@H]1O[C@@]2(C)CCC[C@@H]1O2,-2.13%,–
Cc1cc(NS(=O)(=O)c2ccc(NC(=O)c3cccnc3)cc2)nc(C)n1,-0.527%,–
CC1(C(=O)OCC(=O)Nc2ncc(Cl)cc2Cl)CC1(Cl)Cl (centres undefined),-4.62%,–
CCCn1ccc2c(OCC(=O)NCc3ccc(F)cc3)cccc2c1=O,5.31%,–
CC(=O)Nc1ccc(S(=O)(=O)N2CCN(c3ccccc3)CC2)cc1,-1.03%,–
CCOC(=O)c1sc(NC(=O)C2CSC3(C)CCC(=O)N23)nc1C (centres undefined),0.346%,–
Cc1cccc(NC(=O)COc2ccc(Br)cc2C)n1,–,3.38 µM (active)
Cc1cccc(/C(N)=N/OC(=O)c2ccccc2Cl)c1,–,0.757 µM (active)
COc1cc(/C=N/O)ccc1OCc1ccc([N+](=O)[O-])cc1,–,2.69 µM (active)
CCn1cc(C(=O)OCC(=O)Nc2cc(C)cc(C)c2)c(=O)c2ccc(C)nc21,-2.09%,–
CCN(CC)C(=O)CSc1nc2ccccc2n1CC(=O)N1CCN(c2ccccc2OC)CC1,7.05%,–
Cc1cc(C)cc(NC(=O)CSc2nc(=O)n(CCN3CCOCC3)c3c2CCC3)c1,-2.95%,–
CN(c1ccc2nc3ccccc3c(=O)n2n1)C1CCCCC1,–,0.169 µM (active)
CN(C)c1ccc(NC(=O)c2ccncc2)c2ccccc12,2.99%,–
COc1ccccc1C(=O)NC(=O)COC(=O)C1CC1,–,9.53 µM (active)
CC(C)(C)NC(=O)NCc1ccco1,-2.22%,–

SMILES,"activity change, negative = inhibition",Potency
COC(=O)C1=C(C)N(c2ccc(Br)cc2)C(=O)/C1=C\c1ccco1,-2.45%,–
c1ccc(-c2noc(-c3cccs3)n2)nc1,–,3.01 µM (active)
O=C1/C(=C/c2coc3ccc(O)cc3c2=O)SC(=S)N1c1ccccc1,-7.68%,–
COc1ccc(-n2c(-c3ccc(OC)c(OC)c3)n[nH]c2=S)cc1,0.218%,–
COc1ccccc1N1CCN(C(=O)c2cn(-c3ccccc3)nc2-c2cccnc2)CC1,–,9.53 µM (active)
Cc1cccc(C(=O)N2c3nc(-c4ccco4)nn3C3(CCCCC3)[C@@H]3CCCC[C@@H]32)c1,-9.38%,–
CC(=O)OC1=C(C(C)=O)N(Cc2ccccc2)S(=O)(=O)c2ccccc21,-2.47%,–
COc1ccc(OC)c(NC(=O)CSc2nc3ccccc3nc2N2CCCCC2)c1,6.02%,–
Cc1cccc(OCCNC(=O)CSc2ccc(C(F)(F)F)cc2[N+](=O)[O-])c1,4.07%,–
CCOc1ccc(CNC(=O)c2ccc3c(c2)nnn3C2CCCC2)cc1,-17%,–
CC(=O)NC(=S)Nc1ccc(NC(=O)c2cccnc2)cc1,-0.139%,–
CCc1ccc(Nc2nn3c(=O)c4cc5c(cc4nc3s2)OCO5)cc1,-6.84%,–
O=[N+]([O-])c1ccc(C=Nc2ccc(Cl)cc2Cl)s1,–,2.13 µM (active)
Cc1c(NC(=O)Nc2ccc(F)c(Cl)c2)c(=O)n(-c2ccccc2)n1C,-0.943%,–
CCOc1ccccc1NC(=O)CCn1cnnn1,2.57%,–
CN(CC(=O)NCc1ccc2c(c1)OCO2)CC(=O)Nc1ccc(F)c(F)c1F,6.28%,–
Cc1nc(Nc2ccc3c(c2)OCCO3)c2nnn(Cc3ccccc3Cl)c2n1,–,26.9 µM (active)
CCN(CCCNC(=O)c1cc(Nc2ccc(OC)cc2)nc2ccccc12)c1cccc(C)c1,-6.29%,–
CCC(C)N(C(=O)CSc1nnnn1-c1ccccc1OC)C1CCS(=O)(=O)C1 (centres undefined),0.645%,–
CC(=O)Nc1ccc(NC(=O)COC(=O)c2ccccc2C(=O)c2ccccc2)cc1,-0.276%,–
CN(Cc1ccccc1)c1ncnc2onc(-c3ccc(F)cc3)c12,-17.8%,–
CCOC(=O)c1c(C)[nH]c(C)c1S(=O)(=O)N1CCCC(C(=O)NCc2ccccc2Cl)C1 (centres undefined),-8.43%,–
CSc1oc(-c2cccs2)nc1S(=O)(=O)c1ccc(Br)cc1,-9.22%,–
CC(=O)c1cccc(CN2CCC(CO)(Cc3ccccc3)CC2)c1,1.15%,–
CCOc1cc(C2C(C(=O)Nc3ccc(OC)cc3)=C(C)Nc3nc(SC)nn32)ccc1O (centres undefined),-0.395%,–
CCOc1cc(/C=C(\C#N)C(=O)Nc2ccccc2C)ccc1OCc1cc(=O)n2nc(CC)sc2n1,0.577%,–
COc1ccccc1-c1oc2ccccc2c1C#CCCCCO,-2.19%,–
